# Source: PubChem
# The full list was thinned out, with hits kept by preference.
# NPSR antag: qHTS Assay for Antagonists of the Neuropeptide S Receptor: cAMP Signal Transduction; Q6W5P4; CHO-NPSR cells, cAMP TR-FRET, antagonist mode; Potency, µM (titrated, usually from 38.3 µM), for the others: at the highest dose activity change, negative = inhibition, most hits filed as inhibitors; actives 1% (n = 220,000); AID 1461, 2008; note: nearly all actives have a fitted effect of over 50% in size
# Target sequence (Q6W5P4 whole entry, looked up): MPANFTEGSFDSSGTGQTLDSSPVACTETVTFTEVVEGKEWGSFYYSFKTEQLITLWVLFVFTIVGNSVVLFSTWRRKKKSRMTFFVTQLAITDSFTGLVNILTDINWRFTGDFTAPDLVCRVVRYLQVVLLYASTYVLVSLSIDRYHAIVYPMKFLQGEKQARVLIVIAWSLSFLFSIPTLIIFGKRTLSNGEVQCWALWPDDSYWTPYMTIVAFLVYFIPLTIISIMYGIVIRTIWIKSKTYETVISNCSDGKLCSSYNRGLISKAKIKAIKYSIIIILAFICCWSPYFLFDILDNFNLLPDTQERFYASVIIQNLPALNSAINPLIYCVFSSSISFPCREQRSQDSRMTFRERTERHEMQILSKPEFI
# IMPase Li cell: qHTS Assay for Identifying the Cell-Membrane Permeable IMPase Inhibitors: Potentiation with Lithium | CHO-M1 cells, IP1 TR-FRET (IP-One), carbachol + lithium | Potency, µM (doses to about 59.4 µM), without a hit: at the highest dose activity, negative = IMPase inhibition, most hits filed as inhibitors | actives 0.35% (n = 210,000) | AID 1457, 2008;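 note: IP1 builds up when IMPase is blocked and the TR-FRET signal falls; plate controls were basal vehicle for no effect and high inhibitor control for full effect; nearly all actives have a fitted effect of over 50% in size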
#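 Readout is a homogeneous TR-FRET IP1 immunoassay (Ex 320, Em 665 and 620), where raised cytosolic IP1 lowers signal. Cells were CHO-M1 treated 30 min at 37C with test compounds plus a little lithium; AC50 values came from Hill-equation fitting.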
# ERK EGF block: qHTS Assay for Inhibitors of the ERK Signaling Pathway using a Homogeneous Screening Assay; Stimulation with EGF; Potency, µM (series often up to 11.5 µM), for the others: top-dose activity change, negative = inhibition, most hits filed as inhibitors; actives 0.41% (n = 130,000); HEK293-V1b, EGF-stimulated phospho-ERK AlphaScreen;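 note: plate controls were stimulated vehicle wells for no effect and unstimulated vehicle basal for full effect; nearly all actives have a fitted effect of over 55% in size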
#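 Cell line HEK293 (stable V1b), low serum overnight. Pretreatment: compound 30 min, 37C. EGF 25 nM, 5 min. Detection: SureFire AlphaScreen, 5 h RT. AC50 via standard Hill equation.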
# Numbers without * were called inactive; u = inconclusive; x = no result shown; [ ] = remark or other dose. Calls come from the whole dose curve; as a rule, active = well fitted curve in the direction sought with a large enough effect; inconclusive = small, poorly fitted or top-dose-only effect, or another doubt; inactive = no such curve, though single readings can be large; an effect the other way counts as inactive or inconclusive. Unless noted, % is set by controls: 0 for no effect and ±100 for the full control effect; potency is the fitted concentration of half-maximal effect.
SMILES,NPSR antag,IMPase Li cell,ERK EGF block
C=CCCCC,x,4%,x
C#CC(=O)N(c1ccc(OC)cc1OC)C(C(=O)NC1CCCC1)c1cccs1 (stereo not drawn),u,18%,-8%
COc1ccc(N2CC(O)=C(c3nc4ccccc4s3)C2=N)cc1,-13%[46.1 µM],14µM*,x
CC1=C(C#N)c2nc(N)c(C#N)c(C)c2/C1=C\c1ccc(OCC(=O)O)c(Cl)c1,-10%[7.67 µM],x,-7%[57.5 µM]
On1onc2c3cc(-c4ccccc4)nc3ccc21,13µM*,40%[38.3 µM],x
Cn1cccc1C(=O)N1CCC2(CC1)CN(C(=O)Nc1cccc(C#N)c1)C2,x,u,1%
COc1cc(=O)n(C)c2c(OC[C@@H](O)C(C)(C)O)cccc12,x,1%,-1%[25.7 µM]
Cc1ccc(-n2nnnc2SCC(=O)NNC(=O)c2ccco2)c(C)c1,-6%[46.1 µM],-15%[38.3 µM],x
Cc1cc(C)n(-c2nc(N(c3ccccc3)c3ccccc3)nc(-n3nc(C)cc3C)n2)n1,13µM*,24%,u
CCOC(=O)c1nn(-c2cccc(C)c2)c2nc(-c3ccccc3)c(C#N)c(=O)n12,21%[46.1 µM],4µM*,x
Cc1ccc(-c2cccc(C3CC=CC4C3C(=O)N(Cc3ccccc3)C4c3ccc4ccccc4c3)c2)cc1 (stereo not drawn),-14%,x,8%[57.5 µM]
COc1ccc2cccc(N3CCN(CCNC(=O)c4ccc(F)cc4)CC3)c2c1,x,2%,-19%
CCN(CC)c1ncnc2ccc(Br)cc12,9%[46.1 µM],25µM*,x
Cc1ccc(S(=O)(=O)Nc2ccc(NC(=O)Nc3cccc(C(F)(F)F)c3)cc2)cc1,u,15%,7%
COc1ccc(-c2cccc(C3CC=CC4C3C(=O)N(Cc3ccccc3)C4c3ccc(OC)c(Cl)c3)c2)cc1 (stereo not drawn),10µM*,x,2%[57.5 µM]
C=C1c2ccccc2O[C@H](C(=O)OCC)[C@@H]1CC(C)(C)c1ccccc1,x,18%,x
O=C1CCC(=O)N1c1nc2n(n1)C(c1ccccc1)C=C(c1ccc(Br)cc1)N2 (stereo not drawn),9%[46.1 µM],11µM*,x
CC(C)(C)OC(=O)[C@H](C1N[C@@H](C(=O)O)C(C)(C)S1)N1C(=O)c2ccccc2C1=O (stereo partly drawn),x,-9%,x
COc1cccc2c1C(=O)CC(c1ccccc1)O2 (stereo not drawn),x,7%,3%
O=C1/C(=C/C=C/c2ccccc2)Oc2c1ccc(O)c2CN1CCN(CCO)CC1,-53%,x,-8%[57.5 µM]
Cc1ccc(/C=C2\SC(=S)N(CCCC(=O)NNC(=O)c3ccccc3O)C2=O)cc1,5%,x,3%[57.5 µM]
O=C(O)C1CC2(C1)CC(C(=O)O)C2 (stereo not drawn),x,-1%,x
CN(C)CCCNc1cc(O)c2c(c1O)C(=O)c1ccccc1C2=O,x,11%,x
CC(=O)Nc1ccc(-c2cc(-c3ccc(NC(C)=O)cc3)nc(-c3ccc(NC(C)=O)cc3)n2)cc1,-28%,u,-5%
CCOC(=O)/C(=N\Nc1ccccc1)P(=O)(c1ccccc1)c1ccccc1,10µM*,x,-2%[57.5 µM]
SMILES,NPSR antag,IMPase Li cell,ERK EGF block
CCOC(=O)C1C(C(=O)OC)=C(C(=O)OC)c2ccccc2N1S(=O)(=O)C(F)(F)F (stereo not drawn),x,-2%,x
COc1cc(C(=O)NS(=O)(=O)c2ccccc2C)ccc1Cc1cn(C)c2ccc(NC(=O)OC3CCCC3)cc12,u,x,28µM*
COc1ccccc1/C=C/C(=O)/C=C/c1ccccc1O,u,x,35µM*
CC(C)(C)OC(=O)NCCCCC1=CC2=CC(=O)C(C)(OC(=O)C3CCCC3)C(=O)C2=CO1 (stereo not drawn),x,6%,-4%
O=C(O)CCNc1ncnc2nc[nH]c12,x,-2%,x
Cc1nn2c(N)c(C#N)cnc2c1-c1ccccc1,-17%[46.1 µM],5%,2%
CN(C)Cc1ccccc1-c1nc(N2CCOCC2)c2ccccc2n1,x,10%,31%
O=S(Cc1ccc(Br)cc1)Cc1nnc(SCc2c(Cl)cccc2Cl)n1-c1ccccc1 (stereo not drawn),10µM*,38%[38.3 µM],x
CC(C)Oc1ccccc1/C=N/Nc1ccccc1[N+](=O)[O-],-23%,0%,13µM*
C[C@H](N)CCCP(=O)(O)O,x,-7%,x
O=c1c2ccccc2oc2ccccc12,x,-2%,6%
CCN(CC)CCCNC(=O)C1c2ccccc2C(=O)N(CCOC)C1c1ccc(F)cc1 (stereo not drawn),-14%,7%,-19%
C(=N\Nc1nc(-c2ccccc2)cs1)/c1ccncc1,16%,4%,-3%
Cc1[nH]c2ccccc2c1/C=N/NS(=O)(=O)c1ccccc1,-10%,11%,-10%
O=[N+]([O-])c1cccc(/C=N/NC2CCS(=O)(=O)C2)c1 (stereo not drawn),-13%,x,12%[57.5 µM]
